# CYP2C19 activ: cytochrome P450 2C19 (human) activation | recombinant CYP2C19, luciferin-H EGE luminescence; stronger effect = higher value; 0 = fully inhibited enzyme, 1 = untreated enzyme | activation factor at 5 µM | 96,000 tested, under 10 active;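 active means activation factor of at least 2 at 5 µM in the primary screen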;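 further: 0 = wells with 2.5 mM tranylcypromine and 1 = vehicle-only wells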
# Target sequence (P33261 whole entry, looked up): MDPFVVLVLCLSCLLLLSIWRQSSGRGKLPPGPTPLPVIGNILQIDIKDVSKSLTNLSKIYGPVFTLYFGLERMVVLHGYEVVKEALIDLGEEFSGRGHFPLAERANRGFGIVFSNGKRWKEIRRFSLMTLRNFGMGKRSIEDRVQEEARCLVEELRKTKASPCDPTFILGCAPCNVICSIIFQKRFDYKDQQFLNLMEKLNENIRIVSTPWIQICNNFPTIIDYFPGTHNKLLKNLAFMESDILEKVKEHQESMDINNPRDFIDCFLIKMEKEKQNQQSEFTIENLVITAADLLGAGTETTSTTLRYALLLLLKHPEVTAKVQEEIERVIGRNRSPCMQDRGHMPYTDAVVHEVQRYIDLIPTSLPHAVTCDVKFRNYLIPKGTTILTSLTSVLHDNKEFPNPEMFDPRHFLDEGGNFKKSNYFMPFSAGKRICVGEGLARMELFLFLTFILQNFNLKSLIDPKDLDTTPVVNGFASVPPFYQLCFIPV
# CYP2C19 inh: inhibitors of human CYP2C19; P33261; AID 778; inhibition, % at 5 µM; 96,000 compounds, 21% hits; CYP2C19 Supersomes, luciferin-H EGE luminescence, 30 min;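 active means CYP2C19 inhibition above a set limit at 5 µM in the primary screen, cut at about 50% in these data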;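 further: plate controls were negative control wells for no effect and 2.5 mM tranylcypromine positive control for full effect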
# PostGolgi yeast: growth inhibition of a yeast mutant, post-Golgi transport screen. 98,000 compounds, 0.9% hits. post-Golgi transport phenotypic cell assay. inhibition, % at 10 µM;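 further: yeast cells grown in 1536-well plates; yeast grown about 18 h at 30C before absorbance read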
# PostGolgi ctrl: growth of the yeast control strain, post-Golgi counter-screen; efflux-deficient yeast background strain, growth absorbance A615, 16 h; inhibition, % at 10 µM; 98,000 compounds, 5% hits; AID 738
# CYP2C9 act: CYP2C9 (human) activation | P11712 | recombinant CYP2C9, luciferin-H conversion, luminescence; stronger effect = higher value; factor 1 = untreated enzyme, 0 = blocked | activation factor at 5 µM | 96,000 compounds, 1.4% hits;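 active means activation factor of 2 or more for CYP2C9 at a 5 µM dose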;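 further: 0 = sulfaphenazole-blocked wells and 1 = vehicle-only wells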
# CYP2C9 inhib: blocks human cytochrome P450 2C9; P11712; CYP2C9 Supersomes, luciferin-H conversion, luminescence; inhibition, % at 5 µM; 96,000 compounds, 20% hits; AID 777;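 active means blocking of liver enzyme CYP2C9 beyond about 50% at 5 µM, limit read from the data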
# The depositor's hits bear a star; / = not tested or not shown. Rows were chosen to be rich in hits. Some 32% of all compounds tested hit in one or more screens of this group. Unless noted, no stated cut-off is given here; in the data, active means inhibition above about 30%; inactive means the rest.
SMILES,CYP2C19 activ,CYP2C19 inh,PostGolgi yeast,PostGolgi ctrl,CYP2C9 act,CYP2C9 inhib
CC1CCCN(CCOCCOc2ccc(Cl)cc2Br)C1 (centres undefined),0.6,43,103*,22,1.1,-10
CCCN1C(=O)C(O)(CC(=O)c2ccc3c(c2)OCCO3)c2ccccc21 (centres undefined),0.2,76*,6,6,0.6,44
N#CC1=C(N)Oc2cc(N)ccc2C1c1ccc(F)cc1 (centres undefined),0.3,74*,20,-3,0.5,50*
CCCCNC(=O)CC1C(=O)N(Cc2ccccc2)C(C)c2nc3ccccc3n21 (centres undefined),0.3,71*,2,11,0.7,33
N#Cc1c(NC(=O)CN2CCOCC2)oc(-c2ccccc2)c1-c1ccccc1,0.9,12,-5,13,0.6,45
CSc1ccccc1-c1nnc(-c2ccc(C)cc2)o1,0.9,13,-1,4,1.5,-46
CCc1ccc2[nH]c(=O)c(C(c3nnnn3Cc3ccco3)N3CCC(C)CC3)cc2c1 (centres undefined),0.4,60*,1,8,0.6,38
CC1(C)C(=O)Nc2ccccc2N1C(=O)COC(=O)CCSc1ccccc1,0.6,42,-5,6,0.9,13
COc1ccccc1NC(=O)C(C)NS(=O)(=O)c1ccccc1 (centres undefined),0.5,51*,7,2,2.7*,-175
Cc1ccc(NC2OC(C(O)CO)C(O)C2O)cc1[N+](=O)[O-] (centres undefined),1.2,-17,-1,9,1.1,-8
CCS(=O)(=O)N1CCN(c2ccccc2F)CC1,0.5,50*,4,4,0.1,90*
CCc1cc(C(=O)O)c(NC(=O)C(c2ccccc2)c2ccccc2)s1,1,3,-2,-2,0,97*
Fc1ccccc1COc1ccc(/C=N/n2cnnc2)cc1,0,97*,-15,1,0.1,95*
CCn1c(SCC(=O)Nc2cc(C)on2)nc2c1c(=O)n(C)c(=O)n2C,0.9,6,0,13,0.9,9
CCOC(=O)/C(=C\Nc1ccccc1C(F)(F)F)Sc1ncc(C(F)(F)F)cc1Cl,0.4,59*,9,0,0.2,82*
Cc1cc2c(c(SCC(=O)N(C)c3ccccc3)n1)C(=O)OC2,0.4,63*,-5,-6,0.9,14
Cc1cccc(-c2cc3nc4c(c(N5CCOCC5)n3n2)CCCC4)c1,0.7,26,-7,72*,0.4,55*
CCN1CCN(C(=O)CN(C)S(=O)(=O)c2ccc(OC)c(C)c2)CC1,1,-2,-9,-6,1.6,-62
O=C(NCCc1ccccc1)NC1CCCCC1,0.4,59*,-3,11,0.8,16
COc1ccc(OC)c(Nc2ncnc3ccccc23)c1,0.8,24,25,-1,0.8,16
O=C(COC(=O)c1ccc2c(c1)OCO2)NCc1ccc(Cl)cc1,0.6,37,0,-2,2*,-98
COc1ccc(-c2noc(-c3ccccc3-c3ccccc3)n2)cc1OC,0.6,36,-6,12,0.3,67*
O=C(CSc1nnc(CN2CCOCC2)n1-c1ccccc1)Nc1ccc(Cl)cc1,/,/,-4,3,/,/
O=C(NC12CC3CC(CC(C3)C1)C2)C1=COCCO1,0.6,43,15,5,0.9,6
O=C(CSc1nnc(-c2ccccc2)o1)OCc1ccccc1,1,3,-5,2,1,4
SMILES,CYP2C19 activ,CYP2C19 inh,PostGolgi yeast,PostGolgi ctrl,CYP2C9 act,CYP2C9 inhib
Cn1c(=NC(=O)C2CC2)sc2cccc(F)c21,0.6,36,3,-1,1,1
COc1cc(NS(=O)(=O)c2ccc(Br)s2)cc(OC)c1,0,100*,-13,14,0,96*
COc1ccc(CCNC(=O)CSc2nnnn2-c2ccccc2OC)cc1OC,0.7,32,-10,1,0.7,29
COC(=O)COc1cccc(NC(=O)COc2ccccc2)c1,1,3,-2,5,0.9,6
CC1CCCN(c2nc3c(c(=O)[nH]c(=O)n3C)n2Cc2ccccc2Cl)C1 (centres undefined),1.1,-12,2,34*,0.8,17
CCNc1nc(NCC)nc(Nn2cnnc2)n1,1,2,-8,7,1.1,-12
Cc1scc(C(=O)NCc2ccco2)c1-c1ccccc1,0.4,61*,1,1,0.5,46
CCCCCn1c(SC(C)C(C)=O)nc2c1c(=O)[nH]c(=O)n2C (centres undefined),1,-3,-8,14,0.9,12
N#Cc1cnn(-c2nc3sc4c(c3c(=O)[nH]2)CCCC4)c1N,1,3,14,18,0.9,10
CC(OC(=O)c1ccncc1)C(=O)Nc1cccc(Cl)c1 (centres undefined),0.3,75*,-2,4,0.4,63*
Cc1ccccc1-n1nc2c(c1NC(=O)c1cc3ccccc3oc1=O)CS(=O)(=O)C2,1.1,-6,-3,22,1.1,-5
COC(=O)c1ccc(C)c(NS(=O)(=O)c2ccc3c(c2)OCCO3)c1,0.1,91*,-3,8,0.4,62*
CC(C(=O)Nc1ccc(C(=O)O)cc1)N1C(=O)c2ccccc2C1=O (centres undefined),1,-4,10,-7,0.9,10
CS(=O)(=O)N(CC(=O)Nc1ccccc1C(=O)NCc1ccco1)c1ccc2c(c1)OCCO2,0.6,37,-8,2,0.1,91*
COC(=O)C(C)n1cnc2c(nnn2-c2ccc(OC)cc2)c1=O (centres undefined),1,1,0,9,0.9,11
C/C=C(\C)CN1CCc2cc(OC)c(OC)cc2C1,0.6,40,0,2,0.9,9
CCC(C)SCc1nc2ccccc2[nH]1 (centres undefined),0.1,93*,8,5,0.6,36
Cc1nn(C)c(C)c1S(=O)(=O)NCc1cccs1,0.9,11,3,1,1,-4
O=C(Nc1ccccc1C(=O)N1CCOCC1)C1CCCO1 (centres undefined),1.1,-7,7,6,1.2,-16
Cc1cccc(C)c1NC1=NC2(CCCCC2)N=C(N)N1,1.1,-6,5,7,1,-1
N#Cc1c(/N=C/C=C/c2ccccc2)sc2c1CCCC2,0.9,14,4,5,1.3,-27
COc1cccc(-c2nc(CS(=O)CC(=O)NCc3ccccc3Cl)c(C)o2)c1 (centres undefined),0.7,30,-7,14,0.4,64*
